Screening results deposited in PubChem BioAssay by National Center for Advancing Translational Sciences (NCATS).
Pf growth 96h – inhibits malaria parasite growth, 96 h; P. falciparum luciferase reporter growth, 96 h; Potency, µM (series often up to 28.7 µM), for inactives: at the highest dose activity change, negative = inhibition, most hits filed as inhibitors; 6.9% of 320,000 active; AID 504834; further: potency means the concentration at half of the fitted maximal effect; on the % scale 0 is the no-effect control and ±100 the full control effect
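P. falciparum expressing integrated firefly luciferase grown in erythrocytes (2% hematocrit, 0.05% parasitemia final) with compounds for 96 hours at 37 C, 5% CO2. Growth inhibition read as loss of luminescence after adding luciferase detection reagent.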
Pf growth 48h – inhibits P. falciparum growth in the first generation, 48 h. P. falciparum luciferase growth in erythrocytes, 48 h. Potency, µM (highest dose often 28.7 µM), without a hit: at the highest dose activity change, negative = inhibition, actives largely listed as inhibitors. 5.9% of 310,000 active. AID 504832; further: potency means the concentration at half of the fitted maximal effect; on the % scale 0 is the no-effect control and ±100 the full control effect
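Here the parasites carry a stable luciferase gene and grow inside erythrocytes in Albumax-based RPMI medium with compound for one erythrocytic cycle. Activity is scored as loss of luminescent signal.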
Shiga inhibitor – inhibitors of Shiga toxin in Vero cells. Vero cells, Shiga toxin protein synthesis inhibition reporter. inhibition, % at 38.7 µM. 9.2% of 290,000 active. AID 2315; in the data active means inhibition mostly above about 28%, no sharp cut-off; inactive means mostly below about 43%; further: 0% is about no effect
CHX counter – counter-screen for Shiga toxin inhibitors: cycloheximide protein synthesis inhibition | cell reporter, cycloheximide protein synthesis inhibition counterscreen | max response, % | AID 2314 | 12% of 300,000 active; in the data active means max response mostly above about 13%, no sharp cut-off; inactive means mostly below about 14%; further: read at 38.3 µM for the half of the compounds with a filed dose; 0% is about no effect
An asterisk follows results filed as active; i = inactive; ? = inconclusive; / = no result shown; [ ] = another dose, or the depositor's remark. Sampled rows, rich in hits. Any-hit rate of the full collection: about 21%. Unless noted, the call rests on the fitted dose curve; in most records, active means well fitted inhibition curve with a large enough effect; inconclusive means small, poorly fitted or top-dose-only effect, or another doubt; inactive means no such curve, though single readings can be large or run the other way.

SMILES	Pf growth 96h	Pf growth 48h	Shiga inhibitor	CHX counter
On1nnc2ccc(C(F)(F)F)cc21	?	0%	-7	5
Cc1ccc(S(=O)(=O)Nc2ccc3c(c2)nc2n3CCN(Cc3ccccc3)C2)cc1	?	?	36	-3
CCC(CC)N1CCN(C(=O)c2cccc(Cl)c2)CC1	13µM*	16%	-2	1
CC(=O)N1N=C(c2ccco2)CC1c1ccc(Br)cc1 (stereo not drawn)	10µM*	6%	11	1
Cc1ccc(C(=O)OCC(=O)N(CC(C)C)c2c(N)n(Cc3ccccc3)c(=O)[nH]c2=O)s1	-10%	?	-5	-3
O=C(NCCCc1ccccc1)c1ccc(CS(=O)Cc2ccccc2Cl)o1 (stereo not drawn)	62%	-22%	-6	-1
O=Cc1ccc(O)cc1O	?	-4%	-4	1
CCc1ccc(-c2nc(CN3CCC(C(=O)NCCN(CC)c4ccccc4)CC3)c(C)o2)cc1	-1%	?	-6	-1
Cc1ccc(-n2ncc3c2CC(C)(C)CC3NC(=O)CCc2ccc(=O)[nH]n2)cc1 (stereo not drawn)	13µM*	5%	12	6
CCc1cccc(NC(=O)C2CC2c2ccccc2)c1 (stereo not drawn)	?	20%	/	10
O=C(NCCCNC(=O)c1cnccn1)c1cccc(F)c1	?	20%	-2	-5
Cc1c(C(=O)NCC2CCCO2)cccc1[N+](=O)[O-] (stereo not drawn)	-10%	-6%	-2	-1
Cc1ccccc1Cn1ccc(NC(=O)c2onc(C)c2Cl)n1	15%	37%	76*	29*
Cc1cc([N+](=O)[O-])nn1CC(=O)NCc1cccs1	8.3µM*	31%	-14	-3
Cc1cccc(/C=C2\CCC(=C3SCCCS3)C2=O)c1	81%	166%	80*	44*
CSc1nnc(-c2ccc(Br)s2)n1C	-4%	14%	69*	47*
COc1cc(OC)cc(C(=O)NC(=S)NCc2ccco2)c1	0%	9%	-14	-2
Cc1ccc(NC(=O)CSc2nnc(NC(=O)CN3CCOCC3)s2)cc1	-17%	-5%	-6	-4
COC(=O)Nc1c(-c2ccccc2)nc2ccc(C)cn12	4.7µM*	6%	13	-1
CCOc1ccccc1NC(=O)c1ccc2ccccc2c1	12µM*	5%	/	23*
Cc1ccccc1C(=O)N1CCC(C(=O)Nc2ccc(C)c(S(=O)(=O)N3CCCCC3)c2)CC1	?	13µM*	/	/
Cc1ccc(C)c(N2CCN(c3ccncc3N)CC2)c1	?	?	-1	-3
CC(Oc1coc(CN2CCN(C(=O)c3ccco3)CC2)cc1=O)c1ccccc1 (stereo not drawn)	-20%	-4%	/	/
COc1ccc(CNc2nccs2)cc1OC	12µM*	41%	45	-2
COc1ccc(/C=C/C(=O)c2ccc[nH]2)cc1OC	18%	/	51	30*
SMILES	Pf growth 96h	Pf growth 48h	Shiga inhibitor	CHX counter
CN1CCN(C(=O)c2ccc(-n3cccn3)nc2)CC1	69%	i	-2	4
CCCOC1CCCN(C(=O)c2ccc(OC)c(OC3CCN(C(C)C)CC3)c2)C1 (stereo not drawn)	26%	29%	20	19*
COc1ccccc1NC(=O)CSCC(=O)N1c2ccccc2CCc2ccccc21	5.9µM*	?	-12	-2
O=C1NC(c2cccnc2)Nc2sc3c(c21)CCCC3 (stereo not drawn)	76%	105%	61*	33*
Cc1cc(C(=O)Nc2ccc(N3CCOCC3)c(Cl)c2)c(C)o1	53%	93%	42*	34*
COc1cc(C(=O)N(C)CC(=O)Nc2cccc(F)c2)ccc1OCc1ccccc1	-25%	-4%	/	/
Cc1cc(N2CCN(C)CC2)nc2ccc(NC(=O)c3ccccc3F)cc12	9.3µM*	33%	72*	37*
Cc1ccc(C)c(NC(=S)NCc2ccc3[nH]c4c(c3c2)CCCC4)c1	13µM*	13µM*	-7	-3
COc1ccc(N(CC(=O)Nc2ccc3c(c2)OCO3)S(C)(=O)=O)c(OC)c1	185%	?	10	7
C=CCSc1nnc(CC(OC)OC)n1-c1ccccc1	-14%	12%	40	-6
CC1(NC(=O)Cn2cc(C(F)(F)F)ccc2=O)CCS(=O)(=O)C1 (stereo not drawn)	?	12%	/	/
